PubChem BioAssay AID977606 (Broad Institute, 2014)
The whole screen tested about 1,500 compounds, of which about 430 (29%) were called active. The list is a sample of the results. Potency and affinity values are given separately. Unmarked numbers belong to inactive results. No rule for the calls is given here.

Experiment: glucose-independent GLuc insulin release activation – cell-based, INS-1E, Gaussia luciferase, luminescence, cherry-pick, counter-screen for glucose-dependent insulin secretion activators, dose response (AID 977606);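 also: 0% = median of neutral control wells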
Conditions: INS-1E Gaussia luciferase insulin secretion, no glucose, 100% = twice neutral-control luminescence; series mostly up to 35 µM; activation: at the top concentration

Structure (SMILES)	activation
Cc1ccc(S(=O)(=O)N(CC(=O)Nc2ccc(C)cc2C)C(=O)N2CCN(C)CC2)cc1	7.3%
CCC(c1nnnn1-c1ccc2c(c1)OCCO2)N1CCc2ccccc2C1 (centres undefined)	-4.74%
CCOc1cc(CNc2cccc3[nH]c(C)nc23)ccc1OC	-6.58%
CCOC(=O)c1cnc2ccc(OCC)cc2c1N1CCN(c2ccccc2)CC1	4.79%
O=C(Nc1cccnc1)c1cnn2c(C(F)F)cc(C3CC3)nc12	-8.04%
C[C@@H]1CN([C@H](C)CO)S(=O)(=O)c2ccc(-c3ccc(C#N)cc3)cc2O[C@H]1CN(C)C	0.541%
C[C@H]1CN([C@@H](C)CO)C(=O)c2ccccc2-c2ccccc2CO[C@@H]1CN(C)Cc1cccc(C(F)(F)F)c1	1.11%
C[C@@H]1CN([C@@H](C)CO)C(=O)CCCn2nncc2CO[C@H]1CN(C)Cc1ccccc1	6.88%
C[C@@H]1CN([C@H](C)CO)C(=O)Cc2cc(NC(=O)CCCN(C)C)ccc2O[C@H]1CN(C)Cc1ccc(-c2ccccc2)cc1	36.9%
C[C@@H]1CN([C@H](C)CO)C(=O)c2cc(C#CCN(C)C)cnc2O[C@H]1CN(C)S(=O)(=O)c1cn(C)cn1	6.63%
C[C@H]1CN([C@@H](C)CO)C(=O)c2ccccc2-c2ccccc2CO[C@@H]1CN(C)Cc1ccc(Cl)c(Cl)c1	33.1%
C[C@@H]1CN([C@@H](C)CO)C(=O)c2cccc(NC(=O)Nc3ccc(C(F)(F)F)cc3)c2O[C@H]1CN(C)Cc1ccc(Cl)c(Cl)c1	29.3%
Cc1cccc(C)c1-n1nnnc1C1(C)CCC(=O)N1Cc1cccs1 (centres undefined)	-13%
Cc1ccc(-n2ncc3c2CC(C)(C)CC3NC(=O)CCCN2CCCC2=O)cc1 (centres undefined)	-13.3%
CCN(CC)CCn1c(=N)n(CC(O)COc2ccccc2)c2ccccc21 (centres undefined)	-12.7%
COCCNc1nc(Oc2cncc(Cl)c2)c2sccc2n1	9.21%
Cc1ccc(C)c(S(=O)(=O)Nc2ccc(C(=O)N3CCC3)cc2)c1	10.9%
N#Cc1cccnc1Nc1cccc(Cl)c1	0.724%
Cc1nc2ccccc2c(=O)n1/N=C/c1ccc(N(C)C)cc1	-0.341%
Cc1noc(C)c1NC(=O)N(C)C[C@H]1Oc2c(NC(=O)C3CCCCC3)cccc2C(=O)N([C@H](C)CO)C[C@@H]1C	-7.5%
C[C@@H]1CN([C@H](C)CO)C(=O)c2cc(C#CCc3ccccc3)cnc2O[C@H]1CN(C)C(=O)C1CCC1	23.1%
CCOC(=O)c1sc(NC(C)=O)nc1-c1ccccc1	-5.44%
CN(C(=O)COC(=O)c1cccs1)c1ccccc1	-7.76%
O=C(O)C(Cc1ccc(O)cc1)N1C(=O)c2ccccc2C1=O (centres undefined)	-3.37%
CCOc1ccccc1Nc1cc2n(c(=O)n1)CCc1cc(OC)c(OC)cc1-2	-4.8%
COC(=O)c1cccc(-n2c(=O)n(Cc3ccccc3)c(=O)c3[nH]cnc32)c1C	0.767%

Structure (SMILES)	activation
O=C(O)c1ccc(S(=O)(=O)N2CCC3(CC2)CC(=O)c2ccccc2O3)cc1	-15%
CCOC(=O)c1c(C)[nH]c(C(=O)COC(=O)c2cnccn2)c1C	14%
COc1ccc(N/C=C/C(=O)c2ccc(Cl)cc2)cc1	48.8%
CCOc1ncccc1C(=O)Nc1ccc(S(=O)(=O)Nc2nc(C)cc(C)n2)cc1	-2.86%
COc1cc2ccc(CC(=O)O)cc2cc1OC	3.11%
C[C@H](O)[C@@H]1CN2CCc3ccc(-c4ccc5c(c4)OCO5)cc3[C@@H]2C[C@@H]1N(C)C(=O)c1cccc(Cl)c1	-6.37%
CC(O)c1nc2ccc(Cc3ccc4nc(C(C)O)[nH]c4c3)cc2[nH]1 (centres undefined)	6.67%
Cc1ccc(-c2csc(NC(=O)CCCc3cccs3)n2)cc1	-13.3%
O=C(Cc1csc(NC(=O)c2ccccc2)n1)NO	4.16%
CCc1c(C(=O)Nc2ccc(C)c(C)c2)[nH]c(C)c1C(C)=O	-2.69%
CC(=O)Nc1ccc(-c2ccnc3c2CC(C)(C(=O)Nc2cccc(OC(F)(F)F)c2)O3)cc1 (centres undefined)	-18%
CCSc1ncnc2c(C#N)c3n(c12)CCCCC3	-23.6%
CN1CCCC1CCNC1C2CC3CC(C2)CC1C3 (centres undefined)	10.6%
Cc1c(C(=O)N(C)CCc2cnn(C)c2)oc2c(F)cccc12	-6.35%
COC(=O)C[C@@H]1OC[C@H](C(C)C)N1S(=O)(=O)c1ccc(C)cc1	-4.61%
Cc1ccc(-n2nc3c(c2NC(=O)C2CC2)CS(=O)(=O)C3)cc1	-70.2%
CCc1cc(=O)oc2c(CNCc3ccc(OC)cc3OC)c(O)c(Cl)cc12	3.11%
COc1ccc(S(=O)(=O)N2CCCCC2)cc1NC(=O)C1CCCC1	13.5%
CN1CCN(c2ccc(NC(=O)c3ccc(Oc4ccccc4)cc3)cc2)CC1	12.1%
N#Cc1cnn2c(C(F)(F)F)cc(-c3ccccc3)nc12	-6.6%
CCCCc1nnc2c(N(C)S(=O)(=O)c3ccccc3)nc3ccccc3n12	26.2%
O=C(CCn1nc(-c2ccc(Cl)cc2)ccc1=O)NCCCN1CCCCCC1	-10.3%
Cc1cc(-c2ccc(Cl)cc2)n2nc(C)cc2n1	9.9%
COc1ccc(-n2c3c(c(=O)[nH]c2=O)C(NS(=O)(=O)c2ccc(Cl)cc2)(C(F)(F)F)C(=O)N3)cc1 (centres undefined)	-6.54%
O=C(NCCc1ccccc1)c1cc(-c2ccc3c(c2)OCO3)on1	-11.9%
CCOc1cccc2cc(C(=O)Nc3cc(C)on3)c(=O)oc12	-5.12%

Structure (SMILES)	activation
CCOc1ccc(CCNC(=O)c2cc(C)on2)cc1OCC	17.1%
CC(=O)Cc1nsc(NC(=O)c2ccc(-c3cccc(Cl)c3)o2)n1	13.1%
CC(=O)c1cccc(NC2c3ncccc3C(=O)N2Cc2ccco2)c1 (centres undefined)	5.07%
COC(C)(C)c1cc(C(C)(C)C)nc(N)n1	-4.56%
O=C(O)CCN1c2ccccc2Sc2ccccc21	-13.1%
CC1=NN(C(N)=S)C(=O)C1N=Nc1ccccc1C (centres undefined)	-12.7%
O=c1cc(-c2cccc(Br)c2)nc(-c2ccccc2F)o1	18.6%
COc1cccc(-c2nnn(CC(=O)O)n2)c1	-2.57%
C1CCN(CCCNC2C3CC4CC(C3)CC2C4)C1 (centres undefined)	5.94%
CC(=O)Nc1nc(CC(C)C)cc(-c2ccco2)c1C#N	-11.2%
CC(C(=O)N1CCC(C(N)=O)CC1)N(c1ccc(Oc2ccccc2)cc1)S(C)(=O)=O (centres undefined)	2.24%
COc1ccc(C(=O)NCC(=O)OCC(=O)Nc2ccc(C)c(S(=O)(=O)N(C)C)c2)cc1OC	13.4%
c1nc(N2CCOCC2)c2c3c(sc2n1)CCCC3	3.5%
N#CC1=C(N)Oc2nc(-c3ccccc3)[nH]c2C1c1cccnc1 (centres undefined)	6.08%
COc1cc(/C=N/NC(=O)C(C)n2nnc3ccccc32)ccc1O (centres undefined)	20.6%
CCC(=O)Nc1ccc(C(=O)N/N=C/c2cccnc2)cc1	-9.47%
COc1ccc(N2CCN(S(=O)(=O)c3ccc(-c4cc(C)no4)s3)CC2)cc1	-0.25%
Cc1ccc(S(=O)(=O)N2CCN(C(=O)COC(=O)c3ccc(O)cc3)CC2)c(C)c1	-21.2%
Cc1ccc(C(C)C)c(OCCNCCc2ccccc2)c1	296%
Cc1nn(-c2ccccc2)c2c1C(O)CC(C)(C)C2 (centres undefined)	8.92%
CC/C(O)=C1\C(=O)CC(c2ccccc2)CC1=NC(C)C (centres undefined)	-3.66%
COc1ccc(CCNC(=O)COC(=O)c2cncc(Br)c2)cc1OC	-8.17%
CCc1ccc(OCC(=O)NC(=S)Nc2ccc(C)cc2C)c(Br)c1	-3.07%
CCOC(=O)C1=NN(C(=O)Nc2cccc(C(F)(F)F)c2)C2C(=O)N(c3cccc(C(F)(F)F)c3)C(=O)C12 (centres undefined)	-8.05%
C[C@@H]1CC2=C(C(=O)OC(C)(C)O2)[C@H](c2ccc(Cl)cc2)O1	14.6%
Cn1c(=O)c(=O)n(C)c2cc(S(=O)(=O)N3CCN(c4ccc(F)cc4)CC3)ccc21	-6.48%

Structure (SMILES)	activation
COc1ccc(C2=NOC(C(=O)NCc3ccccn3)C2)cc1OC (centres undefined)	-18.3%
COc1ccc(-c2cnc(N)nc2-c2ccc(OC)cc2)cc1	-4.31%
CCOc1ccc(CCNC(=O)COC(=O)c2cccnc2SC)cc1OCC	9.47%
CC(C)c1ccc2oc(=O)cc(CN3CCCCC3)c2c1	3.9%
CC1=C(C(=O)N2CCOCC2)CC(CC(=O)NCCCN(C)C)C(=O)N1CCCN1CCCC1=O (centres undefined)	0.538%
COc1ccc(CCN=C(N)NS(=O)(=O)c2ccc(C)c(C)c2)cc1OC	5.18%
CC1CC(C)CN(CC(O)COCc2ccccc2F)C1 (centres undefined)	-3.98%
O=C(N1CCOCC1)N1CCN(c2ccccn2)CC1	11.2%
CCN(Cc1ccncc1)C(=O)c1cccc(S(=O)(=O)N2CCCCC2)c1	7.23%
COc1ccc(N2CCN(C(c3cccs3)C(C)NC(=O)C(=O)N3CCOCC3)CC2)cc1 (centres undefined)	49.4%
O=C(NNC1CCN(Cc2ccccc2)CC1)c1ccccc1	-7.54%
CN(Cc1ccc(OCC(O)CN(C)Cc2ccccc2)cc1)Cc1nccn1C (centres undefined)	6.67%
CC(NC1CCN(Cc2ccccc2)CC1)c1ccc(F)cc1 (centres undefined)	-0.389%
CC(Oc1ccccc1Cl)C(=O)Nc1ccc(S(=O)(=O)Nc2nccs2)cc1 (centres undefined)	2.94%
CCNc1nc(NC(C)CC)nc(ON=C(C)C)n1 (centres undefined)	7.53%
Cc1cc(=O)oc2c3c(cc(OCC(=O)NC(C)C)c12)OC(C)(C)CC3	2.56%
O=C(O)COc1ccc2c3c(c(=O)oc2c1)CCC3	2.84%
O=c1[nH]c2ccccc2nc1-c1nnnn1C1CCCC1	11.3%
CCOc1ccc(OCCC(=O)N(CC)CC(=O)NCc2cccs2)cc1	-7.63%
CC(O)c1nc2ccccc2n1C1CCCCC1 (centres undefined)	-9.74%
COc1ccc(N2C(=O)CC(Sc3nc(C)cc(C)c3C#N)C2=O)cc1 (centres undefined)	-7.36%
COc1cc(C(=O)Nc2cc(C(F)(F)F)ccc2N2CCOCC2)ccc1OCC(=O)N1CCOCC1	0.175%
O=C(Nc1ccccc1Oc1ccsc1C(=O)O)c1ccccc1F	3.53%
Cc1cc(C)nc(NC(N)=NCCc2c[nH]c3ccccc23)n1	-15.7%
CCOC(=O)c1[nH]cnc1C(=O)NC(C)C	-12.7%
O=C1c2[nH]nc(-c3ccccc3)c2C(c2ccccc2)N1c1ccccc1 (centres undefined)	9.7%
